Legend:
Assay in all cases: PBM binding z-score (relative to random genomic background probes); higher = stronger binding; sequences stand for … in GC…GCGATTGACAGCGTAGAATGAAGG
[1] = tested on: FXR:RXRa (NR concentration 270 nM, RXRa partner concentration 90 nM)
Method in brief: (§1)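 Ligand-free nuclear receptor dimers were bound for 1 h to custom Agilent 4×180K protein-binding microarrays. Detection used antibodies against each partner (one per run). Binding z-scores rest on regression-normalized fluorescence, with random background probes as the reference.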

[2] = tested on: LXRa:RXRa (NR concentration 270 nM, RXRa partner concentration 90 nM)
Method in brief: as §1

[3] = tested on: LXRa homodimer (NR concentration 270 nM)
Method in brief: as §1

[4] = tested on: LXRb:RXRa (NR concentration 270 nM, RXRa partner concentration 90 nM)
Method in brief: as §1

[5] = tested on: LXRb homodimer (NR concentration 270 nM)
Method in brief: as §1

[6] = tested on: PPARa:RXRa (NR concentration 270 nM, RXRa partner concentration 90 nM)
Method in brief: as §1

[7] = tested on: PPARg:RXRa (NR concentration 180 nM, RXRa partner concentration 90 nM)
Method in brief: as §1

[8] = tested on: PPARg:RXRa 270nM:90nM, anti-RXR (NR concentration 270 nM, RXRa partner concentration 90 nM)
Method in brief: as §1

[9] = tested on: PPARg:RXRa 30nM:10nM, anti-RXR (NR concentration 30 nM, RXRa partner concentration 10 nM)
Method in brief: as §1

[10] = tested on: PPARg:RXRa 90nM:30nM, anti-RXR (NR concentration 90 nM, RXRa partner concentration 30 nM)
Method in brief: as §1

Row | Sequence | PBM binding z-score [1] | PBM binding z-score [2] | PBM binding z-score [3] | PBM binding z-score [4] | PBM binding z-score [5] | PBM binding z-score [6] | PBM binding z-score [7] | PBM binding z-score [8] | PBM binding z-score [9] | PBM binding z-score [10]
1 | TCGAGTAGGTTACCAATGAGGCATTCAGCTTTCT | 0.0141 | 0.677 | -0.666 | 0.0718 | -1.38 | 1 | 0.215 | 1.15 | 1.28 | 1.22
2 | ACTATTAGTTGAGACGAGGGCAACCGATAGGTTG | 0.538 | 0.128 | 0.022 | 0.22 | 0.0471 | 0.636 | 0.774 | 0.555 | 0.376 | 0.316
3 | AGAACGAGGGCACGCTGAGTTGATAGCTGAGTAG | 0.863 | 0.607 | -0.912 | 0.017 | -0.95 | 2.18 | 2.08 | 1.87 | 0.18 | 1.06
4 | ATATGTCGGTTAGCTGGGGTCATTCAGACTAGGC | 3.68 | 4.3 | 2.96 | 4.36 | 1.24 | 4.39 | 1.86 | 2.65 | 0.599 | 1.75
5 | ATATCTAGGTTAGCTGGGGTCATTCAGACTAGGC | 4.62 | 5.44 | 3.33 | 4.64 | 2.06 | 5.23 | 5.59 | 5.22 | 2.61 | 4.47
6 | TCTATCAGTTGAAGGGCAACCGACGAGTCCGTTT | 0.369 | 0.777 | -0.273 | 0.501 | -0.0897 | 0.935 | 0.152 | 2 | 3.44 | 2.89
7 | AGAATGAGGTTACCCAAGATCAGGGAAACGCTTG | 1.63 | 5.76 | -0.558 | 2.48 | -0.333 | 3.05 | 2.29 | 2.2 | 0.837 | 1.49
8 | TAGCCCAGGTCATGCGGGCCAGTATAGTGTCGGC | 4.35 | 3.42 | 0.136 | 1.9 | -0.0451 | 3.8 | 2.55 | 2.55 | 0.267 | 1.35
9 | CCTAGCAGGCAAGGGTCACTCAAGCATTTCGCTT | 2.9 | 2.67 | -0.242 | 2.45 | -0.627 | 3.8 | 1.77 | 3.27 | 0.737 | 2.48
10 | TGGATGAGGTTATAAGATCAGGGAACGTTGCAAA | 1.51 | 1.26 | 0.181 | 1.52 | 0.594 | 2.42 | 0.897 | 1.54 | 0.844 | 1.35
11 | CGTCCAAGGTCAAGGTCAGCGAAAGAGACTCGAA | 7.53 | 5.5 | 1.11 | 4.65 | 0.78 | 5.89 | 6.76 | 6.42 | 3.23 | 5.28
12 | ACTAGCAGGCCCAGGGTCACTCAAGATTAGTCCG | 1.28 | 1.58 | -0.164 | 1.69 | -0.913 | 2.27 | 1.36 | 2.3 | 0.49 | 1.68
13 | AGGATGAGGTTACCAAAGATCAGGGAAACGCTTG | 1.74 | 6.04 | 0.206 | 3.17 | 0.353 | 2.93 | 1.55 | 1.76 | 0.744 | 1.12
14 | ATCTCTAGATAACAAGTTCAGTGAAAGAGAGGAC | 0.459 | 0.495 | 0.398 | 0.384 | 0.4 | 0.365 | 0.657 | 0.541 | 0.363 | 0.315
15 | ATCTCTAGGTTACAAGTTCAGTGAAAGAGAGGAC | 1.64 | 2.33 | 1.68 | 1.55 | 1.77 | 2.51 | 2.72 | 3.25 | 1.77 | 2.97
16 | AGATGTAGGTTAAGGGTCATTCAGGTTGGTTCGC | 5 | 5.02 | 2.97 | 4.61 | 1.63 | 6.45 | 11 | 9.78 | 9.52 | 10.7

Row | Sequence | PBM binding z-score [1] | PBM binding z-score [2] | PBM binding z-score [3] | PBM binding z-score [4] | PBM binding z-score [5] | PBM binding z-score [6] | PBM binding z-score [7] | PBM binding z-score [8] | PBM binding z-score [9] | PBM binding z-score [10]
17 | CCTTACGGGTCACTAACAGGTTATAGCATTTGGA | 4.73 | 4.24 | 0.54 | 3.4 | 0.319 | 4.89 | 3.61 | 3.78 | 1.37 | 2.83
18 | CGTACAAGGTCATAGGAGGTCAGTGAAGACAGAT | 7.48 | 7.5 | 5.3 | 6.46 | 1.33 | 6.18 | 6.47 | 6.66 | 3.17 | 5.29
19 | AGAATGTGGTTATTAAGATCAGGGAATTGCGGTC | 0.0647 | -0.0146 | 0.00993 | -0.0352 | 0.111 | -0.0476 | 0.144 | 0.078 | -0.037 | 0.417
20 | ATCTGTAGGTAAGACTCAGTTCAGTGAAGAACGC | 0.0473 | 0.226 | 0.296 | 0.0254 | -0.0598 | 0.0967 | 0.00745 | 0.0947 | -0.305 | -0.0173
21 | CCAACTAGGTCAAGGTCAAAGTCGGTTTGTGCCA | 6.64 | 5.56 | 4.61 | 4.73 | 1.43 | 6.14 | 9.18 | 7.58 | 5.13 | 7.56
22 | TCTAGTTGGTCACGGAGGTCGCACACGACGGGTA | 0.941 | 1.09 | -0.0222 | 1.04 | 0.0566 | 2.04 | 1.61 | 2.28 | 2.83 | 2.43
23 | CAAACTAGATCAAGGTCAAAGTCGGTTTGTGCCA | 4.53 | 4.46 | 3.64 | 3.65 | 0.973 | 4.54 | 3.63 | 3.99 | 1.31 | 2.91
24 | TTCCCAAGGTGAAAGGTCGTTGATGCACGCCTTG | 3.69 | 3.79 | 0.848 | 2.97 | -0.253 | 5.44 | 7.9 | 7.35 | 6.2 | 7.54
25 | AGAATGAGGTTATTAAGATCGGGGAATTGCGGTC | 1.39 | 1.31 | 0.0422 | 1.14 | 0.139 | 2.39 | 0.982 | 1.43 | 0.253 | 0.888
26 | CCAGACAGGTGAAAGGTAACTGAGTCTGGTACGC | 0.744 | 0.866 | -0.565 | 0.528 | -0.541 | 3.52 | 6.16 | 6.38 | 4.81 | 5.99
27 | TCGAGTAGGTTACCAATGGGGCGTTCAGCTTTCT | -0.0945 | 0.41 | -0.684 | 0.47 | -0.564 | 1.09 | -0.0878 | 1.06 | 0.919 | 1.03
28 | TCTAGTTGCTCAAAGGTCACACACTCGAAATGCG | 5.09 | 5.26 | 3.7 | 5.39 | 1.49 | 5.88 | 6.32 | 6.78 | 6.1 | 6.91
29 | CGTCCAAGGTCAAAGGTCAGTGTAGAGATGACGG | 8.42 | 7.04 | 3.99 | 6.49 | 1.91 | 7.25 | 10.7 | 9.05 | 7.79 | 9.69
30 | CGAACTAGGTCAAGGTCAAAGTCGGTTTGTGCCA | 6.55 | 5.52 | 3.7 | 4.39 | 1.14 | 5.86 | 9.77 | 7.93 | 6.78 | 8.09
31 | GCAGACAGGCGAAACGCAGGTAACTCAGGGTGGC | -0.64 | -0.615 | -0.761 | -1 | -1.38 | -0.682 | 0.297 | -0.871 | -0.326 | -0.791

— the supplement of paper PMC6555819
